{
  "source": "PubChem BioAssay (NCATS)",
  "note": "Records with an inconclusive call do not appear. Unmarked numbers belong to inactive results. Calls follow the shape of the dose curve; as a rule, active = well fitted cell-killing curve with a large enough effect; inconclusive = small, poorly fitted or top-dose-only effect, or effect the other way; inactive = flat fitted curve, though single readings scatter. % is scaled to controls: 0 for no effect and ±100 for the full control effect.",
  "data": [
    {"tested_on": "Tov-21-G", "assay": "Primary qHTS to identify gynecologic anti-cancer compounds using libraries of approved drugs and bioactive compounds (AID 1345084); also: nearly all actives have a fitted effect of over 55% in size", "details": "Gynecologic cancer cell panel viability, ATPlite luminescence, 48 h; series mostly up to 57.5 µM; activity change, negative = cytotoxicity: at the top concentration", "in_short": "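Cells, 1,000 per well, plated 16 h, then exposed 48 h at 37 C to compounds. Viability by ATPlite luminescence after 15 min at room temperature.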", "values": [
      {"smiles": "CC(CC(C)O[C@@H]1O[C@H](CO)[C@@H](O)[C@H](O)[C@H]1O)OC(=O)/C=C/c1ccc(O)cc1", "note": "(some centres undefined)", "activity change, negative = cytotoxicity": "0.608% [at 25.3 µM]"},
      {"smiles": "C=C(C)[C@@H]1CC[C@]2(C(=O)O)CC[C@]3(C)[C@H](CCC4[C@@]5(C)CCC(=O)C(C)(C)C5C(O)C[C@]43C)C12", "note": "(some centres undefined)", "activity change, negative = cytotoxicity": "-0.794% [at 25.3 µM]"},
      {"smiles": "O=C(O)/C=C/c1ccc2occc2c1O[C@@H]1O[C@H](CO)[C@@H](O)[C@H](O)[C@H]1O", "activity change, negative = cytotoxicity": "-2.11% [at 38.5 µM]"},
      {"smiles": "O=C(O)CC1(O)C(=O)Nc2ccccc21", "note": "(centres undefined)", "activity change, negative = cytotoxicity": "20.9%"},
      {"smiles": "CS(=O)(=O)c1ccccc1N1CCN(c2nc3c(c(=O)[nH]2)CSCC3)CC1", "activity change, negative = cytotoxicity": "-8.3%"},
      {"smiles": "COC(=O)C1=CO[C@@H](O[C@@H]2O[C@H](CO)[C@@H](O)[C@H](O)[C@H]2O)[C@@H]2[C@@H](C)[C@@H](OC(=O)/C=C/c3ccccc3)[C@@H](O)[C@H]12", "activity change, negative = cytotoxicity": "2.23% [at 25.3 µM]"},
      {"smiles": "CC1C(=O)OCC2=CC[N+]3([O-])CCC(OC(=O)C(C)(O)C1(C)O)C23", "note": "(centres undefined)", "activity change, negative = cytotoxicity": "-16.6% [at 38.5 µM]"},
      {"smiles": "C[C@@H](c1ccccc1)N(C(N)=NC#N)c1cccc2ncccc12", "activity change, negative = cytotoxicity": "13.4%"},
      {"smiles": "COC(=O)C1=COC(O[C@@H]2O[C@H](COC(=O)/C=C/c3ccc(O)cc3)[C@@H](O)[C@H](O)[C@H]2O)C2C(CO)=CCC12", "note": "(some centres undefined)", "activity change, negative = cytotoxicity": "2.48% [at 25.3 µM]"},
      {"smiles": "C=C1C(=O)O[C@@H]2CC(C)=C([C@@H](C)CCCOC(C)=O)[C@@H](O)[C@H]12", "activity change, negative = cytotoxicity": "0.412% [at 38.5 µM]"},
      {"smiles": "COC(=O)C1=COC(O[C@@H]2O[C@H](CO)[C@@H](O)[C@H](O)[C@H]2O)C2C(C)C(=O)CC12", "note": "(some centres undefined)", "activity change, negative = cytotoxicity": "3.99% [at 38.5 µM]"},
      {"smiles": "CC1(C)CC=C(C#Cc2ccccc2)c2cc(/C=C/c3ccc(C(=O)O)cc3)ccc21", "activity change, negative = cytotoxicity": "3.69%"},
      {"smiles": "CC12CC(O)C(O)C=C1c1cc(O)cc(O)c1C(=O)O2", "note": "(centres undefined)", "activity change, negative = cytotoxicity": "1.12%"},
      {"smiles": "CC(=O)OC(C)(C)/C=C/C(=O)[C@](C)(O)C1[C@H](O)C[C@@]2(C)[C@@H]3CC=C4[C@@H](C[C@H](O[C@@H]5O[C@H](CO)[C@@H](O)[C@H](O)[C@H]5O)C(=O)C4(C)C)[C@]3(C)C(=O)C[C@]12C", "note": "(some centres undefined)", "activity change, negative = cytotoxicity": "0.513% [at 25.3 µM]"},
      {"smiles": "CN1CCN(C2=Nc3ccccc3Nc3ccc(O)cc32)CC1", "activity change, negative = cytotoxicity": "11.5%"},
      {"smiles": "CC(=O)OC/C(=C/C(=O)O)CC[C@@H]1C(CO)=CC[C@@H]2C(C)(C)CCC[C@@]12C", "activity change, negative = cytotoxicity": "-4.02% [at 38.5 µM]"},
      {"smiles": "CC(=O)OC1C(CO)OC(O[C@H]2[C@H](OC(=O)[C@]34CCC(C)(C)C[C@H]3C3=CCC5[C@@]6(C)CC[C@H](O[C@@H]7O[C@H](C(=O)O)[C@@H](O)[C@H](O[C@@H]8OC[C@@H](O)[C@H](O)[C@H]8O)[C@H]7O[C@@H]7O[C@H](CO)[C@H](O)[C@H](O)[C@H]7O)[C@@](C)(C=O)C6CC[C@@]5(C)[C@]3(C)C[C@H]4O)O[C@H](C)[C@H](OC3OC(C)C(OC4OCC(O)C(O)C4O)C(O)C3O)[C@@H]2O)C(O)C1O", "note": "(some centres undefined)", "activity change, negative = cytotoxicity": "2.01% [at 6.55 µM]"},
      {"smiles": "C/C(=C\\CO)CC/C=C(\\C)C(=O)O[C@@H]1O[C@H](CO)[C@@H](O)[C@H](O)[C@H]1O", "activity change, negative = cytotoxicity": "5.72% [at 38.5 µM]"},
      {"smiles": "COc1cc(C)c(C(=O)O[C@@H]2[C@H](O)[C@@H](CO)O[C@H]2n2ccc(=O)[nH]c2=O)c(OC)c1", "activity change, negative = cytotoxicity": "0.239% [at 25.3 µM]"},
      {"smiles": "COc1cc(/C=C/CO[C@@H]2O[C@H](CO)[C@@H](O)[C@H](O)[C@H]2O)cc(OC)c1O[C@@H]1O[C@H](CO)[C@@H](O)[C@H](O)[C@H]1O", "activity change, negative = cytotoxicity": "-3.34% [at 25.3 µM]"},
      {"smiles": "CC1=C2C(=O)C=C(CO)C2C2OC(=O)C(CS(=O)(=O)O)C2C(OC(=O)Cc2ccc(O)cc2)C1", "note": "(centres undefined)", "activity change, negative = cytotoxicity": "0.45% [at 25.3 µM]"},
      {"smiles": "C[C@@H]1C[C@@H](O)[C@@]23CO[C@]2(CO)CCC[C@@H]3[C@@]12C[C@@H](c1ccoc1)OC2=O", "activity change, negative = cytotoxicity": "-4.82% [at 38.5 µM]"},
      {"smiles": "NC1Nc2ccccc2C1(N)CC1NC(=O)C(Cc2ccccc2)NC(=O)C(Cc2ccccc2)NC1=O", "note": "(centres undefined)", "activity change, negative = cytotoxicity": "1.63% [at 25.3 µM]"},
      {"smiles": "CC(C/C=C/C(C)(C)O)C1CCC(C)(O)C(O)C1", "note": "(centres undefined)", "activity change, negative = cytotoxicity": "3.48%"},
      {"smiles": "CCC(C)/C=C(C)/C=C/C1=CC2=C(Cl)C(=O)C(C)(OC(C)=O)C(=O)C2=CN1C(CCCN=C(N)N)C(=O)O", "note": "(centres undefined)", "activity change, negative = cytotoxicity": "4.52% [at 25.3 µM]"},
      {"smiles": "COc1ccc(CCC(=O)O)c(O[C@@H]2O[C@H](CO)[C@@H](O)[C@H](O)[C@H]2O)c1", "activity change, negative = cytotoxicity": "1.97% [at 38.5 µM]"},
      {"smiles": "C=C(C)[C@@H]1CC[C@]2(C(=O)O)CC[C@]3(C)C(CCC4[C@]5(C)C(CC[C@]43C)C(C)(C)[C@@H](O)[C@@H]5C(=O)O)C12", "note": "(some centres undefined)", "activity change, negative = cytotoxicity": "4.64% [at 25.3 µM]"},
      {"smiles": "C/C(=C/CO)CC[C@H]1[C@]2(C)C[C@H](O)CC(C)(C)[C@H]2CC[C@]1(C)O", "activity change, negative = cytotoxicity": "-3.16% [at 38.5 µM]"},
      {"smiles": "CCC(C)(C)C1CCc2c(sc(NC(=O)c3ccc(Br)cc3)c2C#N)C1", "note": "(centres undefined)", "activity change, negative = cytotoxicity": "6.28%"},
      {"smiles": "C[C@@H]1O[C@@H](O[C@H]2[C@@H]3C=CO[C@@H](O[C@@H]4O[C@H](CO)[C@@H](O)[C@H](O)[C@H]4O)[C@@H]3[C@@]3(CO)O[C@@H]23)[C@H](OC(=O)/C=C/c2ccc(O)cc2)[C@H](O)[C@H]1O", "activity change, negative = cytotoxicity": "6.13% [at 25.3 µM]"},
      {"smiles": "OC[C@H]1O[C@@H](OCc2ccccc2)[C@H](O)[C@@H](O)[C@@H]1O", "activity change, negative = cytotoxicity": "-0.222%"},
      {"smiles": "C=C1C(=O)OC2CC(COC(=O)C(C)C)=C(C(C)CCCOC(C)=O)[C@@H](OC(C)=O)C12", "note": "(some centres undefined)", "activity change, negative = cytotoxicity": "-11.5% [at 25.3 µM]"},
      {"smiles": "COc1cc(C(CO)C(OC2OC(CO)C(O)C(O)C2O)c2ccc(O)c(OC)c2)ccc1O", "note": "(centres undefined)", "activity change, negative = cytotoxicity": "6.04% [at 25.3 µM]"},
      {"smiles": "C=C1CC2C3(C)C=CC(=O)OC(C)(C)C3CC(OC(C)=O)C2(C)C2C(=O)OC(C)C(=O)C12C", "note": "(centres undefined)", "activity change, negative = cytotoxicity": "-0.0615% [at 25.3 µM]"},
      {"smiles": "CC(C)(O)C(O)C(=O)OCc1ccc(O[C@@H]2O[C@H](CO)[C@@H](O)[C@H](O)[C@H]2O)cc1", "note": "(some centres undefined)", "activity change, negative = cytotoxicity": "-0.771% [at 25.3 µM]"},
      {"smiles": "CC(=O)OC[C@@]12C(=O)C[C@@H](C)[C@]3(C[C@@H](c4ccoc4)OC3=O)[C@H]1CC[C@H](OC(C)=O)[C@]21CO1", "activity change, negative = cytotoxicity": "4.8% [at 25.3 µM]"},
      {"smiles": "Cc1cc(C)c2nc(-c3ccccn3)cc(C(=O)Nc3ccc(S(=O)(=O)Nc4onc(C)c4C)cc3)c2c1", "activity change, negative = cytotoxicity": "-1.04%"},
      {"smiles": "CC(=O)c1ccc(O[C@@H]2OC[C@@H](O)[C@H](O)[C@H]2O[C@]2(CO)O[C@H](CO)[C@@H](O)[C@@H]2O)c(O)c1", "activity change, negative = cytotoxicity": "-0.523% [at 25.3 µM]"},
      {"smiles": "C=C1C[C@H](O)[C@@H](O)[C@@]2(C)C1[C@@H](O)[C@H]1OC(=O)C3[C@@H](C)[C@@H](O)[C@H](O)C2[C@]31C", "note": "(some centres undefined)", "activity change, negative = cytotoxicity": "1.08% [at 38.5 µM]"}
    ]}
  ]
}
